# The full data set covers some 7,900 targets. This sample favours those with a hit. About 0.6% of all pairs of compound and target were hits. Unmarked numbers belong to inactive results.
# Experiments:
# Experiment in all cases: log2 fold change, soluble protein after heating vs DMSO (PISA); higher = thermal stabilisation; K562 cells, 10 uM, 30 min; active = over 0.2 and 3.5 SD of the protein, either way, in both replicates (recomputed)
# [1] = compound: CS(=O)(=O)c1ccc(-c2cnc(N)c(C(=O)Nc3ccccc3)n2)cc1
# Summary of the method: (§1)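 Quantification of soluble protein used TMTpro 16plex LC-MS/MS, with channel sums equalised. Samples were the supernatant after 21,000xg for 90 min of pooled aliquots from K562 cells (2×10^6 cells/mL) treated with 10 μM compound for 30 min, heated for 3 min over 48°C-58°C, and extracted in PBS with 0.5% NP-40 at 4°C. Values, from duplicates, describe thermal stability against control samples on a log2 fold-change scale.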
# crizotinib = compound: C[C@@H](Oc1cc(-c2cnn(C3CCNCC3)c2)cnc1N)c1c(Cl)ccc(F)c1Cl [crizotinib]
# Summary of the method: as §1
# [2] = compound: C[C@@H]1COCCN1C2=NC(=NC(=C2)C3(CC3)S(=O)(=O)C)C4=C5C=CNC5=CC=C4
# Summary of the method: as §1
# [3] = compound: C[C@H](C1=CC=C(C=C1)C(=O)NC2=C3C=CNC3=NC=C2)N
# Summary of the method: as §1
# duvelisib = compound: C[C@H](Nc1ncnc2nc[nH]c12)c1cc2cccc(Cl)c2c(=O)n1-c1ccccc1 [duvelisib]
# Summary of the method: as §1
# gandotinib = compound: Cc1cc(Nc2cc(CN3CCOCC3)c3nc(C)c(Cc4ccc(Cl)cc4F)n3n2)n[nH]1 [gandotinib]
# Summary of the method: as §1
# tozasertib = compound: Cc1cc(Nc2cc(N3CCN(C)CC3)nc(Sc3ccc(NC(=O)C4CC4)cc3)n2)n[nH]1 [tozasertib]
# Summary of the method: as §1
# [4] = compound: Cc1cc(SCc2sc(-c3ccc(C(F)(F)F)cc3)nc2C)ccc1OCC(=O)O
# Summary of the method: as §1
# doramapimod = compound: Cc1ccc(-n2nc(C(C)(C)C)cc2NC(=O)Nc2ccc(OCCN3CCOCC3)c3ccccc23)cc1 [doramapimod]
# Summary of the method: as §1
# ispinesib = compound: Cc1ccc(C(=O)N(CCCN)[C@@H](c2nc3cc(Cl)ccc3c(=O)n2Cc2ccccc2)C(C)C)cc1 [ispinesib]
# Summary of the method: as §1
# bafetinib = compound: Cc1ccc(NC(=O)c2ccc(CN3CC[C@H](N(C)C)C3)c(C(F)(F)F)c2)cc1Nc1nccc(-c2cncnc2)n1 [bafetinib]
# Summary of the method: as §1
# [5] = compound: Cc1cccc(CC(=O)N2CCc3c2ccc(-c2cn(C)c4ncnc(N)c24)c3F)n1
# Summary of the method: as §1
# nilotinib = compound: Cc1cn(-c2cc(NC(=O)c3ccc(C)c(Nc4nccc(-c5cccnc5)n4)c3)cc(C(F)(F)F)c2)cn1 [nilotinib]
# Summary of the method: as §1
# [6] = compound: Cc1nc(Nc2n[nH]c3c2CN(C(=O)N[C@H](CN(C)C)c2ccccc2)C3(C)C)c2sccc2n1
# Summary of the method: as §1
# dasatinib = compound: Cc1nc(Nc2ncc(C(=O)Nc3c(C)cccc3Cl)s2)cc(N2CCN(CCO)CC2)n1 [dasatinib]
# Summary of the method: as §1
# [7] = compound: Cc1ncc(-c2ccnc(Nc3ccc(S(C)(=O)=O)cc3)n2)n1C(C)C
# Summary of the method: as §1
# [8] = compound: Cn1cc(-c2ccc3c(c2)CCN3C(=O)Cc2cccc(C(F)(F)F)c2)c2c(N)ncnc21
# Summary of the method: as §1
# [9] = compound: Cn1cc(-c2ccc3nnc(C(F)(F)c4ccc5ncccc5c4)n3n2)cn1
# Summary of the method: as §1
# tipifarnib = compound: Cn1cncc1[C@@](N)(c1ccc(Cl)cc1)c1ccc2c(c1)c(-c1cccc(Cl)c1)cc(=O)n2C [tipifarnib]
# Summary of the method: as §1
# mubritinib = compound: FC(F)(F)c1ccc(/C=C/c2nc(COc3ccc(CCCCn4ccnn4)cc3)co2)cc1 [mubritinib]
# Summary of the method: as §1
# Chain of UniProt Q9P2R7 (Q9P2R7 whole entry, looked up): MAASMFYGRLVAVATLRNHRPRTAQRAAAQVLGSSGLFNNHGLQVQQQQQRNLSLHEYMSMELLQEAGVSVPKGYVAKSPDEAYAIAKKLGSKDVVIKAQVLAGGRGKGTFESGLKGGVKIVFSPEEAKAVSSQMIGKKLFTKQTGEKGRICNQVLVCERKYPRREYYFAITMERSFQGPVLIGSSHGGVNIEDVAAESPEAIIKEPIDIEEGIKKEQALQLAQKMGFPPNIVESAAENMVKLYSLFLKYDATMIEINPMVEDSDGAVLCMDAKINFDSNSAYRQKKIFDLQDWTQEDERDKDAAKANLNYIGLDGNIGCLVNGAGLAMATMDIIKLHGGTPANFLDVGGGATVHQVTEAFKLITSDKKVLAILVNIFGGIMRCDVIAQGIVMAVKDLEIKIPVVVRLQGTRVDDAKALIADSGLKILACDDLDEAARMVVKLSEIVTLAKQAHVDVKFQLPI
# Chain of UniProt P12235 (P12235 whole entry, looked up): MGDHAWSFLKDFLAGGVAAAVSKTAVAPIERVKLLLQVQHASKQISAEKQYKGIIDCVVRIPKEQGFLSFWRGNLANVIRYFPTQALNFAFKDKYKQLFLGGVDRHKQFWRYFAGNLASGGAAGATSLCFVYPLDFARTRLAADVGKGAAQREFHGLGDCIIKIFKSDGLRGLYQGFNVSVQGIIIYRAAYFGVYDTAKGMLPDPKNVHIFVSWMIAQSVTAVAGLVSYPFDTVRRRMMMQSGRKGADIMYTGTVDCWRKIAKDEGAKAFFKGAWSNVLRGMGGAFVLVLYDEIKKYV
# Chain of UniProt Q96DI7 (Q96DI7 whole entry, looked up): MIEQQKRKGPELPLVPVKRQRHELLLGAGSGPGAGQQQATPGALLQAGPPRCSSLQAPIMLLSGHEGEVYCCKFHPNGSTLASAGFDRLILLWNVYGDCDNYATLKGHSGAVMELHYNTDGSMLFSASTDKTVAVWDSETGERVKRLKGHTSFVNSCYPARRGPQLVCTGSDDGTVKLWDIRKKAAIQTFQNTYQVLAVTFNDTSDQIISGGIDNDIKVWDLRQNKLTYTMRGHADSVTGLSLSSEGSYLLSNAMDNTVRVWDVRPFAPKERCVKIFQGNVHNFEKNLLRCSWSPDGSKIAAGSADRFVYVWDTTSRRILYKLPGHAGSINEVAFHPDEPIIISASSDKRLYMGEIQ
# Chain of UniProt Q9UP52 (Q9UP52 whole entry, looked up): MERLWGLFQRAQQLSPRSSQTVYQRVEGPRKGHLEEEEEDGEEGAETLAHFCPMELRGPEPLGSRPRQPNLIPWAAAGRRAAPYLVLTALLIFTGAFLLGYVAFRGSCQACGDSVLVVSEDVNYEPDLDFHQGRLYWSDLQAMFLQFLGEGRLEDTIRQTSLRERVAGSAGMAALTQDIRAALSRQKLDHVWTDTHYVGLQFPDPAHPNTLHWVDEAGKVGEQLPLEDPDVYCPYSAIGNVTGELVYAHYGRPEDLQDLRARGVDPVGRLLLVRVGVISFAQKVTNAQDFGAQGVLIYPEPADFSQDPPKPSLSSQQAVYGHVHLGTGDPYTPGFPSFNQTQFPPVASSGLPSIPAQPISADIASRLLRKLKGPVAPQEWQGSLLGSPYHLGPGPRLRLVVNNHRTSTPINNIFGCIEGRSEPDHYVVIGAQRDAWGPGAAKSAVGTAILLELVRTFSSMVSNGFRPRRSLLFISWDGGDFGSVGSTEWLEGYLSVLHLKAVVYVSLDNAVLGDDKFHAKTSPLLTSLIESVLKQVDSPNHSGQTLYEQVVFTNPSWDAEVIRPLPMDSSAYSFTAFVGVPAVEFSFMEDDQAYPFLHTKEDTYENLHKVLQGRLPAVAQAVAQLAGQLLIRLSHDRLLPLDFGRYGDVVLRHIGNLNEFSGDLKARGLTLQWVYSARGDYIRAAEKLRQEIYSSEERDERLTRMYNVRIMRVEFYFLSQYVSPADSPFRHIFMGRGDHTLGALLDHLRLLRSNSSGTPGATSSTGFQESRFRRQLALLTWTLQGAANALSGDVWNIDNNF
# Chain of UniProt Q7L7X3 (Q7L7X3 whole entry, looked up): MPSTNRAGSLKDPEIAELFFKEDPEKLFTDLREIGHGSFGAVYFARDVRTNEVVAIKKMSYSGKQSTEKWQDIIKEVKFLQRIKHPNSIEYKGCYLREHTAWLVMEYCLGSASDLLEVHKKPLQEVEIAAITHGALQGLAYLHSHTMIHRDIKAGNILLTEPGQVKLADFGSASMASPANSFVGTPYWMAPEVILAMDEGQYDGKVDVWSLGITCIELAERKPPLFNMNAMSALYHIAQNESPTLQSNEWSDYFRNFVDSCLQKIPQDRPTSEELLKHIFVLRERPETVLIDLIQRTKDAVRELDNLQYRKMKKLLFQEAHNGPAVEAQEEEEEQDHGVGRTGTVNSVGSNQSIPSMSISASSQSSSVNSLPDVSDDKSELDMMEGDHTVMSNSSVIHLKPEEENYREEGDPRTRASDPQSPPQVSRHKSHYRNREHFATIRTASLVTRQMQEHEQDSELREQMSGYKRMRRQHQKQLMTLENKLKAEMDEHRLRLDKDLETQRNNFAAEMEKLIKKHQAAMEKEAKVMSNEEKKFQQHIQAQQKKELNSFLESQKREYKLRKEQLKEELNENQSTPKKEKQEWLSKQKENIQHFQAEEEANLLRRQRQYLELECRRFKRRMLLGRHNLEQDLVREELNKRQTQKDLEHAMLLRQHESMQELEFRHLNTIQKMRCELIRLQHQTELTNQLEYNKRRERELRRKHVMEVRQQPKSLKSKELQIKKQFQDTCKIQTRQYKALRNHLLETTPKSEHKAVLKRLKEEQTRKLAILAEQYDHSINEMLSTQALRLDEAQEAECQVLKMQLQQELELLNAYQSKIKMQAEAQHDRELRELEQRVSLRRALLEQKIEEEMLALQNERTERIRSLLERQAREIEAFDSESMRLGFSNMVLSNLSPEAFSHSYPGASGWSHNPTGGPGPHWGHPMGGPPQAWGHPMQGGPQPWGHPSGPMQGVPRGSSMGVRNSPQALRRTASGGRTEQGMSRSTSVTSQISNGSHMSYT
# Chain of UniProt Q9NQZ5 (Q9NQZ5 whole entry, looked up): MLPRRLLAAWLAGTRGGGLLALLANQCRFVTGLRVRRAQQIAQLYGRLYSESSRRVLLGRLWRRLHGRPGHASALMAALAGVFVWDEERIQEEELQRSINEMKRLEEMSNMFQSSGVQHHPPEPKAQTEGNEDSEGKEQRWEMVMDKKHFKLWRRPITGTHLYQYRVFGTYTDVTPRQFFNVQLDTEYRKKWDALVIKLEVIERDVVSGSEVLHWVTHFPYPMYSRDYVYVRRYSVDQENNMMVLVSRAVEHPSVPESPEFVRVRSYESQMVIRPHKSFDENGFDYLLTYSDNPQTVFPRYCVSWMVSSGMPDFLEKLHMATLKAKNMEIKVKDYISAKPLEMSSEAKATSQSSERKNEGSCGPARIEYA
# Chain of UniProt Q8NEF9 (Q8NEF9 whole entry, looked up): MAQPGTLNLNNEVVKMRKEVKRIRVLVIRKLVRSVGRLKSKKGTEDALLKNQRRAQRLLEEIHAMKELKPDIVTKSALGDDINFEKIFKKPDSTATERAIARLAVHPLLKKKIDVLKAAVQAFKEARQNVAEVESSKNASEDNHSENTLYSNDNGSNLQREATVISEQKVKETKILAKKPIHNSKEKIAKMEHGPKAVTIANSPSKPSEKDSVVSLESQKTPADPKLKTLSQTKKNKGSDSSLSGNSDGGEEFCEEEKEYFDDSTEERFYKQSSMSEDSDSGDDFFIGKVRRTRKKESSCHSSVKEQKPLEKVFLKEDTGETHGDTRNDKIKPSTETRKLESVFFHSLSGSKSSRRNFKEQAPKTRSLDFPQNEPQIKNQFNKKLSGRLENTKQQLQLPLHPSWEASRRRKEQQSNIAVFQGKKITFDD
# Chain of UniProt O60749 (O60749 whole entry, looked up): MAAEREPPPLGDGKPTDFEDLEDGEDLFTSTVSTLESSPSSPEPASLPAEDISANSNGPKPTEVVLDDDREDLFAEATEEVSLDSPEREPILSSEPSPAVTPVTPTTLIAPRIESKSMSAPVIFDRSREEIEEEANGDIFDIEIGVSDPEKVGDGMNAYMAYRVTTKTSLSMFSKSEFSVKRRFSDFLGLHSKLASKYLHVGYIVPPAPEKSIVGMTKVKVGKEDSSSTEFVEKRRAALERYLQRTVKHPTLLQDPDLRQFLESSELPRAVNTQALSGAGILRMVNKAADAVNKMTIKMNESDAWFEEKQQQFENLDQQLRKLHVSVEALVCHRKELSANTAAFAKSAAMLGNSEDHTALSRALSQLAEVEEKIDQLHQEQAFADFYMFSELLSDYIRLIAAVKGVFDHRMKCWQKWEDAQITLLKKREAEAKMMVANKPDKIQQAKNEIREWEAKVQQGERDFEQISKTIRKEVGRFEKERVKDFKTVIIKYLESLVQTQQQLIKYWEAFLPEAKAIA
# Chain of UniProt P08579 (P08579 whole entry, looked up): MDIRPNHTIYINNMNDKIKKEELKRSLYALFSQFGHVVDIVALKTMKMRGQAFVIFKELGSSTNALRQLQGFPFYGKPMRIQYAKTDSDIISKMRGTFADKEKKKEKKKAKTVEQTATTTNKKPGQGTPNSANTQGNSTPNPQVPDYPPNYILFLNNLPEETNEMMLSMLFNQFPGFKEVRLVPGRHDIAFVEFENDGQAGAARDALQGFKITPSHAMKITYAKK
# Chain of UniProt P53597 (P53597 whole entry, looked up): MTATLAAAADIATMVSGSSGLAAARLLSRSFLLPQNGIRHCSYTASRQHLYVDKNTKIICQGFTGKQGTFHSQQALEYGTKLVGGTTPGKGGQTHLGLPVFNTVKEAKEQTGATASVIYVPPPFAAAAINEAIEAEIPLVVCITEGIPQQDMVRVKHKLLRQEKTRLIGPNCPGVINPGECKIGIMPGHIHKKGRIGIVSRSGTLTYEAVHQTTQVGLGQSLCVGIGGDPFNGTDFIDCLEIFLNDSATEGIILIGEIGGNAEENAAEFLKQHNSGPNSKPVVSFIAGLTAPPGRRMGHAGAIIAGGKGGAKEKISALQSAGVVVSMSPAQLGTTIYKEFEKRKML
Target,log2 fold change [1],log2 fold change (crizotinib),log2 fold change [2],log2 fold change [3],log2 fold change (duvelisib),log2 fold change (gandotinib),log2 fold change (tozasertib),log2 fold change [4],log2 fold change (doramapimod),log2 fold change (ispinesib),log2 fold change (bafetinib),log2 fold change [5],log2 fold change (nilotinib),log2 fold change [6],log2 fold change (dasatinib),log2 fold change [7],log2 fold change [8],log2 fold change [9],log2 fold change (tipifarnib),log2 fold change (mubritinib)
TAOK1 (UniProt Q7L7X3),-0.002,-0.035,0.011,-0.08,-0.012,-0.029,-0.027,0.023,0.021,-0.001,-0.056,0.025,0.007,-0.023,-0.014,-0.03,0.043,-0.026,0.067,0.078
TFR2 (UniProt Q9UP52),0.068,-0.182,-0.001,-0.016,0.032,0.03,-0.023,-0.038,-0.019,-0.097,-0.226 (active),-0.012,0.012,-0.074,0.006,-0.026,-0.019,0.054,0.025,0.041
SNRNP40 (UniProt Q96DI7),0.033,0.116,0.14,0.023,-0.015,0.22,0.019,-0.059,0.071,0.077,0.018,-0.023,0.054,0.166,0.1,0.119,-0.051,-0.021,0.038,0.006
SUCLG1 (UniProt P53597),0.016,-0.028,0.079,-0.072,0.067,-0.048,-0.033,-0.004,-0.019,-0.012,-0.065,-0.01,-0.077,0.029,-0.025,-0.008,0.027,0.078,-0.008,-0.273 (active)
SSX2 (UniProt Q16385),-0.024,0.062,0.05,0.053,0.036,-0.003,0.031,-0.009,-0.043,-0.029,-0.098,-0.011,0.003,-0.061,0.014,-0.042,-0.039,0.012,-0.015,-0.048
SRFBP1 (UniProt Q8NEF9),-0.053,-0.029,-0.21,0.061,-0.039,0.083,0.055,-0.028,0.007,-0.055,0.075,-0.014,0.303,-0.031,0.095,-0.066,-0.163,-0.044,0.177,-0.129
STARD7 (UniProt Q9NQZ5),0.023,-0.051,0.045,-0.114,0.034,-0.168,-0.024,0.023,0.021,-0.01,-0.043,0.109,-0.057,0.081,-0.035,0.094,0.021,-0.007,-0.026,0.032
TECR (UniProt Q9NZ01),-0.002,-0.247,0.054,0.045,0.05,-0.344 (active),-0.031,0.044,-0.095,-0.501 (active),-0.133,0.057,-0.123,-0.035,-0.109,0.021,-0.006,-0.012,-0.135,0.016
TAOK3 (UniProt Q9H2K8),-0.051,-0.03,-0.008,-0.13,0.014,-0.08,0.011,0.057,0.023,0.01,-0.066,0.012,-0.05,0.03,-0.048,-0.048,0.025,-0.009,-0.026,0.018
SNRPB2 (UniProt P08579),-0.014,0.02,-0.024,0.008,-0.017,0.026,-0.008,-0.048,-0.01,0.027,-0.034,-0.081,0.04,0.048,0.075,0.135,-0.116,-0.025,0.084,0.045
SLC30A10 (UniProt Q6XR72),0.11,0.192,0.178,-0.001,0.079,-0.078,-0.062,-0.046,0.035,0.077,-0.019,-0.148,0.029,-0.061,0.016,0.043,0.078,-0.026,0.067,-0.007
SLC25A4 (UniProt P12235),0.004,0.112,0.093,0.01,0.012,-0.004,-0.072,-0.034,-0.053,0.028,-0.027,-0.097,-0.004,-0.03,0.033,-0.014,0.022,-0.005,0.026,-0.024
TM9SF2 (UniProt Q99805),0.056,-0.754 (active),-0.017,-0.049,0.064,0.008,0.028,0,0.007,-0.089,-0.056,0.008,0.025,-0.072,-0.013,0.041,0.023,0.036,0.009,-0.006
SMAP (UniProt O00193),0.004,-0.06,-0.01,-0.082,0.017,-0.032,0,-0.03,0.023,-0.015,0.043,-0.022,-0.004,0.006,0.033,-0.011,0.005,-0.027,-0.042,0.038
SNX2 (UniProt O60749),-0.034,-0.223,0.006,-0.039,-0.107,-0.216,-0.102,0.041,-0.014,-0.184,-0.153,0.088,-0.168,0,-0.134,-0.275,0.101,0.021,-0.056,0.044
SUCLA2 (UniProt Q9P2R7),0.034,0.001,0.087,-0.011,0.04,-0.058,-0.043,0.012,0.003,-0.064,0,-0.065,-0.098,0.057,-0.149,-0.04,0.005,0.038,-0.01,-0.697 (active)

# Reference: the supplement of paper PMC10849652
